Data published in PubChem BioAssay AID493168 (National Center for Advancing Translational Sciences (NCATS), 2011).
Results filed as inconclusive are left out. A call without a number means that no potency is given here. The source made the active and inactive calls. Calls come from the whole dose curve; as a rule, active = well fitted inhibition curve with a large enough effect; inconclusive = small, poorly fitted or top-dose-only effect, or effect the other way; inactive = flat fitted curve, though single readings scatter.

Target: Ubiquitin carboxyl-terminal hydrolase 2 (Homo sapiens) (UniProt O75604)
Experiment: Confirmation Assay for Inhibitors of Ubiquitin-specific Protease USP2a Using CHOP2 as the Reporter; note: nearly all actives have a fitted effect of over 55% in size
Settings: USP2 core, Ub-CHOP2 coupled reporter fluorescence; series mostly up to 38.3 µM
Outline: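 Ub-CHOP2 cleavage coupled to reporter activation was read by fluorescence after 60 min at RT, with 25 nM final Ub-CHOP2 and substrate. Enzyme (10 nM final USP2 core) first sat 30 min with compound; data were normalized to NEM and fitted to concentration-response curves.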
Potency is the fitted concentration of half-maximal effect.

Sequence of Ubiquitin carboxyl-terminal hydrolase 2 (Homo sapiens) (O75604 whole entry, looked up): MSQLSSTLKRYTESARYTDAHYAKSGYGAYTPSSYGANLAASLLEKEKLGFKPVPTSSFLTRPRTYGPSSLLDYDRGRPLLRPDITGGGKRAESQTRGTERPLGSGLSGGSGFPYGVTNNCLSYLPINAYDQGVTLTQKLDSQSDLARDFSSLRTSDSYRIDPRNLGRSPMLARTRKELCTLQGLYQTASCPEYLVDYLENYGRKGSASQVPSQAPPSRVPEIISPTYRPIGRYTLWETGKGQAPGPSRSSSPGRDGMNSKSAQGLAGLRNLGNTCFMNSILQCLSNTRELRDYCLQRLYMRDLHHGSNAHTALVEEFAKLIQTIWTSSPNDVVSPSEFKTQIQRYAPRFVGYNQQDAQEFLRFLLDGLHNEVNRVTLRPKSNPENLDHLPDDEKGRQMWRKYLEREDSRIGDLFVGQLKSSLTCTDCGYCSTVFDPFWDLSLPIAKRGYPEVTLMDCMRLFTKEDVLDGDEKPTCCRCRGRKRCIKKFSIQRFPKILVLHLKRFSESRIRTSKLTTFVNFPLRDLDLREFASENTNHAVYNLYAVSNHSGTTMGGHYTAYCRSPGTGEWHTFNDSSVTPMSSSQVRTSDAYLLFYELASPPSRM

SMILES	Potency
C=CC[C@H](CC(=O)OC(C)(C)C)C(=O)OC[C@@H]1CCCN1C(=O)[C@H](CC=C)CC(=O)N[C@H](CO)Cc1ccccc1	inactive
O=C(Nc1ccc(Nc2ccncc2)cc1)c1ccc(Nc2ccnc3ccc([N+](=O)[O-])cc23)cc1	7.36 µM (active)
O=C(CSCCO)Nc1cccc2ccccc12	inactive
CC(=O)COc1ccc2c(-c3ccccc3)cc(=O)oc2c1	inactive
Clc1ccccc1-c1nnc2sc(-c3cccs3)nn12	inactive
O=C(CNC(=O)C1CCCCC1)NC1=NCCS1	inactive
O=c1cc(CO)oc(CN2CCN(Cc3ccccc3)CC2)c1O	inactive
Cc1cccc(N2CCN(C(=O)CCc3nc4ccccc4[nH]3)CC2C)c1 (stereo unspecified)	inactive
O=C(c1ccccc1N(Cc1ccccc1)S(=O)(=O)c1ccccc1)N1CCOCC1	inactive
Cc1ccc2c(c1)c1c3n2CCN(C(=O)Cn2c(-c4ccccc4)noc2=O)C3CCC1 (stereo unspecified)	inactive
Cc1ccc2[nH]c3c(c2c1)CN(C(=O)CN1CCSCC1)CC3	inactive
CC12CN3CC(C)(CN(C1)C3c1ccc(Cl)cc1Cl)C2O (stereo unspecified)	inactive
C=CC[C@H](CC(=O)N[C@H](CO)Cc1ccccc1)C(=O)N[C@@H](COC(=O)[C@@H](CC=C)CC(=O)OC(C)(C)C)Cc1c[nH]c2ccccc12	inactive
O=C(Nc1cnn(Cc2ccccc2)c1)c1nc2ncccn2n1	inactive
O=C(COc1ccccc1)Nc1nnc(-c2ccc(Cl)s2)o1	inactive
C#CCOCCOCCOCCNc1nc(N2CCN(C(=O)CCCCCCCCCCNC(=O)[C@H]([C@@H](C)CC)n3cc(CCCCCN)nn3)CC2)nc(N2CCN(C(=O)CCCCCCCCCCNC(=O)[C@H](CCCCN)n3cc(CCCC(=O)O)nn3)CC2)n1	13.1 µM (active)
